Test results taken from the supplement of paper PMC6555819.

Experiments:
Assay in all cases: PBM binding z-score (relative to random genomic background probes); higher = stronger binding; sequences stand for … in GC…GCGATTGACAGCGTAGAATGAAGG
[1] = tested on: FXR:RXRa (NR concentration 270 nM, RXRa partner concentration 90 nM)
Summary of the method: (§1)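 Random background probes are the reference for binding z-scores. These scores derive from regression-normalized fluorescence on custom Agilent 4×180K protein-binding microarrays incubated 1 h with ligand-free nuclear receptor dimers. Binding was detected with antibodies against each partner (one per run).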

[2] = tested on: LXRa:RXRa (NR concentration 270 nM, RXRa partner concentration 90 nM)
Summary of the method: as §1

[3] = tested on: LXRa homodimer (NR concentration 270 nM)
Summary of the method: as §1

[4] = tested on: LXRb:RXRa (NR concentration 270 nM, RXRa partner concentration 90 nM)
Summary of the method: as §1

[5] = tested on: LXRb homodimer (NR concentration 270 nM)
Summary of the method: as §1

[6] = tested on: PPARa:RXRa (NR concentration 270 nM, RXRa partner concentration 90 nM)
Summary of the method: as §1

[7] = tested on: PPARg:RXRa (NR concentration 180 nM, RXRa partner concentration 90 nM)
Summary of the method: as §1

[8] = tested on: PPARg:RXRa 270nM:90nM, anti-RXR (NR concentration 270 nM, RXRa partner concentration 90 nM)
Summary of the method: as §1

[9] = tested on: PPARg:RXRa 30nM:10nM, anti-RXR (NR concentration 30 nM, RXRa partner concentration 10 nM)
Summary of the method: as §1

[10] = tested on: PPARg:RXRa 90nM:30nM, anti-RXR (NR concentration 90 nM, RXRa partner concentration 30 nM)
Summary of the method: as §1

[11] = tested on: PPARg:RXRa DBDmut IVT, anti-RXR (DBD mutation: RXRa K156A/R161A, NR concentration 270 nM, RXRa partner concentration 90 nM)
Summary of the method: as §1

[12] = tested on: PPARg:RXRa IVT, anti-PPARg (NR concentration 270 nM, RXRa partner concentration 90 nM)
Summary of the method: as §1

[13] = tested on: PPARg DBDmut:RXRa IVT, anti-PPARg (DBD mutation: PPARg1 K132A/R137A, NR concentration 270 nM, RXRa partner concentration 90 nM)
Summary of the method: as §1

[14] = tested on: PPARg DBDmut IVT, anti-PPARg (DBD mutation: PPARg1 K132A/R137A, NR concentration 270 nM)
Summary of the method: as §1

[15] = tested on: PPARg homodimer (NR concentration 180 nM)
Summary of the method: as §1

[16] = tested on: PXR:RXRa (NR concentration 270 nM, RXRa partner concentration 90 nM)
Summary of the method: as §1

[17] = tested on: PXR homodimer (NR concentration 270 nM)
Summary of the method: as §1

[18] = tested on: RARa:RXR (NR concentration 270 nM, RXRa partner concentration 90 nM)
Summary of the method: as §1

[19] = tested on: RARa homodimer (NR concentration 270 nM)
Summary of the method: as §1

[20] = tested on: RARb:RXRa (NR concentration 270 nM, RXRa partner concentration 90 nM)
Summary of the method: as §1

Row | Sequence | PBM binding z-score [1] | PBM binding z-score [2] | PBM binding z-score [3] | PBM binding z-score [4] | PBM binding z-score [5] | PBM binding z-score [6] | PBM binding z-score [7] | PBM binding z-score [8] | PBM binding z-score [9] | PBM binding z-score [10] | PBM binding z-score [11] | PBM binding z-score [12] | PBM binding z-score [13] | PBM binding z-score [14] | PBM binding z-score [15] | PBM binding z-score [16] | PBM binding z-score [17] | PBM binding z-score [18] | PBM binding z-score [19] | PBM binding z-score [20]
1 | CCTTACGGGTGACTGACAGGTTATAGCATTTGGA | 0.488 | 0.771 | -0.154 | 0.347 | -0.474 | 1.2 | 0.53 | 0.218 | 0.1 | -0.0326 | 1.95 | 1.09 | 0.0764 | -0.581 | 0.697 | 0.299 | -0.0252 | 0.82 | 0.181 | 0.546
2 | GCGACTGGGGCAAAGGAGGTTACCATAAGGTTGG | 1.77 | 1.09 | -0.0421 | 0.882 | -0.261 | 2.06 | 3.15 | 3.93 | 1.89 | 3.87 | 4.69 | 3.76 | -0.0461 | -0.579 | 1.05 | 1.54 | -0.167 | 1.41 | -0.0952 | 1.26
3 | AATAGCAGGCCAAGTTTGGGTCACTCAAACAAAG | 0.16 | 0.399 | -0.166 | 0.913 | -0.947 | 1.72 | 0.314 | 0.478 | -0.511 | 0.171 | 1.2 | 1.95 | -0.692 | -0.417 | 0.551 | 1.05 | -0.42 | 1.79 | -0.848 | 1.98
4 | TCGAGTAGGTTAGACGGGGCATTCAGCCAACATA | 0.121 | 0.00602 | -0.343 | 0.522 | -0.523 | 0.783 | 0.118 | 0.993 | 1.05 | 1.04 | 2.22 | 0.996 | -0.111 | 0.319 | -0.139 | -0.0359 | -0.369 | -0.135 | -0.49 | 0.612
5 | CCGACTGGGGCCAGGTTACCATAACGCACAGCCA | 0.0157 | -0.087 | -0.139 | 0.152 | -0.749 | 0.188 | 0.629 | 0.301 | -0.675 | -0.256 | -0.238 | -0.22 | -1.52 | -1.47 | 0.249 | -0.136 | -0.0661 | 0.176 | -0.0137 | 0.996
6 | GCTGCTAGGTCAGGTTGGTCATCTAACGGGTACG | 1.59 | 1.01 | 0.226 | 0.755 | 0.00509 | 1.45 | 0.55 | 1.02 | -0.203 | 0.295 | 2.9 | 2.41 | -0.672 | -0.462 | 0.986 | 0.706 | -0.262 | 1.02 | -0.199 | 3.29
7 | TCGAGTAGGTCAGGGGCATTCAGAATGGCGTCGA | 2.3 | 1.52 | -0.495 | 1.9 | -0.546 | 3.41 | 4.73 | 4.8 | 2.48 | 4.21 | 4.91 | 5.07 | -0.408 | -0.403 | 1.33 | 1.2 | -0.323 | 1.44 | -0.681 | 3.39
8 | TGAATAAGGTTAAAGATCAGGGAACGTGGCGTCG | 2.83 | 2.57 | 0.114 | 1.71 | 0.337 | 3.91 | 4.41 | 5.68 | 4.08 | 5.9 | 1.52 | 2.45 | 0.601 | 0.358 | 1.06 | 1.73 | 0.429 | 3.27 | 0.953 | 2.35
9 | TAGCCTAGGTCTTTCAGGGGCCAGTATAGAAAGC | -0.49 | -0.379 | -0.527 | -0.066 | -0.296 | -0.263 | -0.284 | -0.623 | -0.57 | -0.453 | -0.411 | 0.431 | -0.836 | 0.0901 | -0.27 | -0.417 | -0.804 | -0.214 | -1.24 | 0.577
